High-throughput results as filed in PubChem.
RPL19A TOR yeast: RPL19A-GFP expression modulators in yeast, primary screen, cell-based, S. cerevisiae, multiplex flow cytometry, MLPCN; AID 2025, 2009; S. cerevisiae RPL19A-GFP strain, 3 h; active compounds read low; 330,000 compounds, 0.3% hits; percent response vs DMSO, % at 10 µM;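 active means percent response vs DMSO below 50%; inconclusive means fewer than 70 events counted for the yeast strain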;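 further: median channel GFP fluorescence of the barcoded RPL19A-GFP strain; ratio of sample median GFP to plate DMSO average so 100% = DMSO; lower means less RPL19A-GFP as with rapamycin TOR inhibition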
CIT2 TOR yeast: modulators of CIT2-GFP expression in yeast, primary screen, S. cerevisiae, GFP fusion, multiplex flow cytometry, MLPCN library; S. cerevisiae CIT2-GFP strain, 3 h; 100 means same as DMSO wells; GFP response vs DMSO, % at 10 µM; 320,000 compounds, 0.065% hits; AID 2029, 2009;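 active means GFP response relative to DMSO above a set limit, near the screen mean plus 3 SD, cut at about 150% in these data; inconclusive means Fewer than 70 cells measured for a yeast strain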;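 further: ratio of well median GFP fluorescence to mean of DMSO wells on the plate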
LAP4-GFP MLPCN: modulators of LAP4-GFP expression in yeast, primary screen, S. cerevisiae, multiplex flow cytometry, MLPCN library. 3 h; median GFP as percent of DMSO wells. GFP response vs DMSO, % at 10 µM. 320,000 compounds, 0.34% hits. AID 2023, 2009;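 active means GFP response vs DMSO above a set limit, about the screen mean plus 3 SD, cut at about 150% in these data; inconclusive means under 70 cell events counted for the yeast strain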
Pemphigus Ab inh: inhibitors of pemphigus antibody binding to DSG3, primary screen, biochemical, bead-based, flow cytometry, scFv-GFP. Desmoglein-3 (Homo sapiens), P32926. 310,000 compounds, 0.48% hits. DSG3-coupled beads, scFv-anti-DSG3-GFP binding; active compounds read low. binding (percent of control), % at 10 µM. AID 588358, 2011;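 active means binding more than 3 SD below its plate's average and above zero; inconclusive means below that plate limit but binding exactly zero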;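 further: hits lower antibody fragment binding to DSG3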
AGP1 TOR yeast: modulators of AGP1-GFP expression in yeast TOR pathway, primary screen, cell-based, multiplex flow cytometry, S. cerevisiae, MLPCN library. 320,000 compounds, 0.02% hits. 3 h; GFP as percent of DMSO wells. GFP response vs DMSO, % at 10 µM. AID 2066, 2009;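 active means GFP response relative to DMSO above a set limit, near screen average plus 3 SD, cut at about 150% in these data; inconclusive means fewer than 70 cells counted for the yeast strain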;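 further: median GFP channel fluorescence of the gated AGP1 strain per well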
MEP2-GFP yeast: modulators of MEP2-GFP levels in yeast, primary screen, S. cerevisiae, multiplex flow cytometry, MLPCN library; GFP response vs DMSO, % at 10 µM; AID 2016, 2009; S. cerevisiae MEP2-GFP strain, 3 h; 100% = DMSO control level; 330,000 compounds, 0.51% hits;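 active means GFP response versus DMSO above a set limit, roughly screen mean plus 3 SD, cut at about 180% in these data; inconclusive means fewer than 70 cells counted for a yeast strain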;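 further: median GFP fluorescence of the barcode-gated MEP2-GFP cells per well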
Numbers without * were called inactive; i = inactive; ? = inconclusive; nt = no result given; + = active, no number; [ ] = dose if it differs, or a comment. An excerpt weighted towards active compounds, which were near 1.2% of everything screened.

SMILES	RPL19A TOR yeast	CIT2 TOR yeast	LAP4-GFP MLPCN	Pemphigus Ab inh	AGP1 TOR yeast	MEP2-GFP yeast
Cc1cccc(NC(=O)CSCC(=O)Nc2ccc(S(=O)(=O)N3CCCCC3)cc2)c1	nt	nt	nt	99	nt	nt
CCOC(=O)Cn1c2c(c(=N)c3ccccc31)CCC2	55	?	98	104	nt	229*[may fluoresce violet]
O=C(Cn1cccc1C(=O)c1ccccc1)NCCCc1ccccc1	89	91	95	100	93	88
Nc1nc(N)c2cc(CNc3ccc(Cl)c(Cl)c3)ccc2n1	nt	nt	nt	114	nt	nt
CC(Sc1nnc(N)s1)C(=O)Nc1ccc2c(c1)OCO2 (configuration not stated)	nt	nt	nt	89*	nt	nt
Cn1c(SCC(=O)Nc2nc3ccccc3s2)nnc1-c1ccccc1	106	102	100	95	100	102
Cc1c(NC(=O)CN2CCN(C(c3ccccc3)c3ccccc3)CC2)c(=O)n(-c2ccccc2)n1C	27*[may fluoresce violet]	?	94	110	?	487*[may fluoresce violet]
CC1Cc2cc(S(=O)(=O)CCC(=O)NC3CCCCC3)ccc2N1C(=O)C1CC1 (configuration not stated)	102	103	94	98	103	97
CCCc1c(C(=O)NNc2cc(C(F)(F)F)ccc2Cl)cnn1-c1ccccc1	99	93	106	nt	103	94
C#CCOCCOCCOCCNc1nc(N2CCN(C(=O)CCCCCCCCCCNC(=O)[C@H](CCCN=C(N)N)n3cc(C[C@@H](C)CC)nn3)CC2)nc(N2CCN(C(=O)CCCCCCCCCCNC(=O)[C@@H]([C@H](C)CC)n3cc(CCCCCN)nn3)CC2)n1	70	76	193*	nt	83	92
COc1ccccc1NC(=O)C1CCN(S(=O)(=O)c2cccs2)CC1	i	+[may fluoresce green]	+[may fluoresce green]	101	+[may fluoresce green]	+[may fluoresce green]
C=C1[C@@H](O)[C@H](CC(C)C)N(Cc2ccccc2Br)S1(=O)=O	nt	nt	nt	110	nt	nt
N#CC1=C(N)OC2=C(CC/C2=C\c2ccccc2Cl)C1c1ccccc1Cl (configuration not stated)	109	98	97	108	98	105
CCCCN(C(=O)CCC(=O)Nc1cc(C)on1)C(C(=O)NC1CCCC1)c1ccccc1OCC (configuration not stated)	70	?	85	97	?	420*[may fluoresce violet]
O=C(O)CC(c1cccc(Cl)c1)n1cccc1 (configuration not stated)	103	nt	94	62	101	96
O=C(Nc1ccccc1)OCCCCCOC(=O)Nc1ccccc1	104	105	97	79*	101	111
C/C(CC1CC(C)OC1=O)=N\NC(N)=S (configuration not stated)	97	94	94	101	96	97
Nc1nc(SCc2nnc(SCC(=O)O)n2-c2ccccc2)nc2sc3c(c12)CCCC3	102	98	104	-17*	105	100
CN(C(=O)CSc1nnc(-c2ccc(OC(F)F)cc2)n1N)C1CCS(=O)(=O)C1 (configuration not stated)	97	100	106	95	101	101
NC(=S)NN=Cc1c[nH]c2nccnc12	nt	nt	nt	95	nt	nt
CCC(=O)n1nc(-c2ccc(Cl)cc2)nc1NCc1ccccc1	103	105	105	97	104	108
O=C(Nc1ccc2c(c1)OCCO2)NC12CC3CC(CC(C3)C1)C2	103	87	99	115	99	97
COc1ccc(OC)c(Nc2cc(C)nc3nc(C)nn23)c1	99	90	107	82*	98	99
O=C(c1ccc([N+](=O)[O-])o1)N1CCN(c2nc3ccc(F)cc3s2)CC1	93	78	163*	109	90	96
CCOC(=O)CSc1nc2sc(C)c(C)c2c(=O)n1N	104	99	95	57*	102	98
SMILES	RPL19A TOR yeast	CIT2 TOR yeast	LAP4-GFP MLPCN	Pemphigus Ab inh	AGP1 TOR yeast	MEP2-GFP yeast
c1ccc2c(C[C@@H]3CNCCN3CCC34CC5CC(CC(C5)C3)C4)cccc2c1	107	93	96	108	95	98
CCOc1cc(NC(=O)c2ccccn2)c(OCC)cc1NC(=O)c1cccc(C)c1	101	105	88	74*	102	105
O=C(/C=C1\C(=O)Nc2ccccc21)/C=C1\C(=O)Nc2ccccc21	nt	nt	nt	89	nt	nt
CSc1ncnc2c1ncn2CCCNCc1ccc(C)o1	nt	nt	nt	110	nt	nt
CC(=O)n1cc(/C=N/NC(=O)c2ccccc2O)c2ccccc21	99	101	107	95	103	107
COc1ccc(NC(=O)CSc2n[nH]c(-c3ccccn3)n2)cc1	37*[may fluoresce violet]	?	88	111	?	314*[may fluoresce violet]
CC(C)c1ccc(N2C(=O)CC(Sc3ncn[nH]3)C2=O)cc1 (configuration not stated)	98	99	nt	102	82	76
CCN1/C(=C/c2ccc3cc(C)ccc3[n+]2CC)Sc2cc(C)ccc21	nt	nt	nt	111	nt	nt
COc1cc(S(=O)(=O)N2CCOCC2)ccc1NC(=O)c1cc2c(s1)CCC2	39*[may fluoresce violet]	?	96	114	17	233*[may fluoresce violet]
Cc1ccc(C)n1NC(=O)c1ccccc1	97	92	96	102	95	99
CC(OC(=O)c1nsc(Cl)c1Cl)C(=O)NC1CCCCC1 (configuration not stated)	104	99	89	106	94	92
NC(=O)C(c1cccc(Cl)c1)c1ncc(C(F)(F)F)cc1Cl (configuration not stated)	53	?	85	nt	20	239*[may fluoresce violet]
O=C(Cc1ccccc1)c1ccc(N2CCOCC2)cc1	nt	nt	nt	107	nt	nt
CCC(=O)c1ccc(OCC(=O)OCC(=O)N2CCc3ccccc32)cc1	100	104	111	63*	108	101
Cc1cc(SCC(=O)Nc2ccc3[nH]c(=O)[nH]c3c2)nc2ccccc12	98	94	91	76*	97	101
COc1ccccc1NC(=O)NCCc1ccccc1	107	100	71	111	92	101
Cc1nc(C)n(CC(C)C(=O)N2CCN(S(=O)(=O)c3ccccc3)CC2)n1 (configuration not stated)	40*[may fluoresce violet]	?	?	nt	?	?
O=C(O)Cn1cc(/C=C/[N+](=O)[O-])c2ccccc21	103	105	103	101	106	105
COc1ccc(/C=N/Nc2ccc([N+](=O)[O-])cc2)cc1O	95	87	120	105	73	103
COc1ccc(-c2[nH]n(-c3ccc([N+](=O)[O-])cc3)c(=O)c2C=NCC2CCCO2)cc1 (configuration not stated)	94	100	95	96	97	98
